This is a sample that favours compounds with a hit; in the whole collection about 7.5% have one here.
NPC1 promoter act: qHTS Assay for NPC1 Promoter Activators; Potency, µM (top dose mostly 9.22 µM), for inactives: top-dose activation, actives largely listed as activators; AID 485313, 2010; Huh7 NPC1 promoter luciferase reporter, 24 h; hit rate 2.4% among 320,000; note: % of control where 0% means no effect; nearly all actives have a fitted effect of over 60% in size
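Readout is luciferase luminescence, reflecting NPC1 promoter activation in stably transfected Huh7 cells after 24 h compound exposure at 37 °C in reduced-serum medium with 10% FBS.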
KinaseGlo FLuc: Counterscreen for Luciferase (Kinase-Glo TM) Inhibition; Kinase-Glo luciferase, ATP luminescence, 8 min; Potency, µM (highest dose often 38.3 µM), for inactives: at the top dose activity change, negative = inhibition, actives largely listed as inhibitors; hit rate 0.28% among 200,000; AID 1379, 2008; note: % is set by controls: 0 for no effect and ±100 for the full control effect; nearly all actives have a fitted effect of over 60% in size
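Compounds were added to a substrate mix at pH 7.2 (50 mM imidazole, 10 uM ATP, within the enzyme's linear range), followed by Kinase-Glo detection reagent; luminescence was measured after 8 minutes at ambient temperature.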
Rab9 promoter act: qHTS Assay for Rab9 Promoter Activators | Huh7 Rab9 promoter-luciferase reporter, luminescence, 24 h | Potency, µM (doses to about 9.22 µM), for inactives: at the highest dose activation, negative = inhibition, hits mostly activators | hit rate 2.8% among 320,000; note: % of control where 0% means no effect; nearly all actives have a fitted effect of over 60% in size
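Huh7 cells stably carrying a Rab9 promoter-luciferase reporter, 1500 cells per well in OP-MEM I with 10% FBS, treated with compound 24 hours at 37C. Luciferase activity read by luminescence after 10 minutes with Amplite reagent.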
ELG1 genotox: qHTS screen for small molecules that induce genotoxicity in human embryonic kidney (HEK293T) cells expressing luciferase-tagged ELG1; HEK293T ELG1-luciferase reporter, luminescence, 16 h; Potency, µM (top dose mostly 46 µM), for inactives: at the top dose activity change, positive = activation, actives largely listed as activators; hit rate 1.3% among 330,000; AID 504466, 2011; note: % of control where 0% means no effect; nearly all actives have a fitted effect of over 60% in size
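Luminescence read-out: rising ELG1-luciferase signal, reflecting elevated ELG1 protein under genetic stress, flags genotoxic compounds. Cells were treated for 16 hr at 37 °C before ONE-Glo detection.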
SMN2 splice enh: qHTS Assay for Enhancers of SMN2 Splice Variant Expression | HEK293 SMN2-luciferase splicing reporter, luminescence, 30-36 h | Potency, µM (titrated, usually from 46.1 µM), for inactives: top-dose activity change, positive = activation, usual class: activators | hit rate 2.8% among 210,000 | AID 1458, 2008; note: % of control where 0% means no effect; nearly all actives have a fitted effect of over 55% in size
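HEK293 cells carry an SMN2 […]–luciferase reporter in which exon 7 inclusion puts luciferase in frame. Cells were plated 10-12 h before compound addition, then incubated 30-36 h at 37C. ONE-Glo luminescence was read; sodium butyrate at 4.5 mM final served as control.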
FLuc counter: qHTS profiling assay for firefly luciferase inhibitor/activator using purifed enzyme and Km concentrations of substrates (counterscreen for miR-21 project); hit rate 6.9% among 360,000; Potency, µM (top dose mostly 57.5 µM), for the others: top-dose activity change, negative = inhibition, most hits filed as inhibitors; purified FLuc, Km substrates, luminescence inhibition;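 note: plate controls were vehicle for no effect and reference inhibitor for full effect; nearly all actives have a fitted effect of over 55% in size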
Target sequence (P08659 whole entry, looked up): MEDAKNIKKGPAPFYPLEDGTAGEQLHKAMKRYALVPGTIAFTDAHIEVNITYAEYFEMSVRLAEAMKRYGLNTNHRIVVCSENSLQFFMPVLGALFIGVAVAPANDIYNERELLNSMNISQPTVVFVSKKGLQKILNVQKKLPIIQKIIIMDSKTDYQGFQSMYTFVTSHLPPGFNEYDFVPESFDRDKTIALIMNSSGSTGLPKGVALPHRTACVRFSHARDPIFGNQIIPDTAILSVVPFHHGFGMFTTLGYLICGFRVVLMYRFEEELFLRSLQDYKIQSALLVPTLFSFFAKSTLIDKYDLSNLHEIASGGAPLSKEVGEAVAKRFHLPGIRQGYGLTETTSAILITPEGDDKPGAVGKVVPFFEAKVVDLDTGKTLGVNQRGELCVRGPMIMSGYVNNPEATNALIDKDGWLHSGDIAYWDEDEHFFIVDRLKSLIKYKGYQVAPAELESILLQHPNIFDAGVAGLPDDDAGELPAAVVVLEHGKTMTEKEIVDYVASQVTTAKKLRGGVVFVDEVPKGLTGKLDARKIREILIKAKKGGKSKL
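Purified P. pyralis luciferase, 10 nM final, with Km-level 10 uM D-luciferin and 10 uM ATP in 50 mM Tris acetate pH 7.5, 10 mM Mg acetate, 0.01% Tween-20, 0.05% BSA; 6-point qHTS titration about 60 µM downward; luminescence read.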
Numbers without * were called inactive; ? = inconclusive; · = no result given; [ ] = dose if it differs, or a comment. Calls come from the whole dose curve; as a rule, active = well fitted curve in the direction sought with a large enough effect; inconclusive = small, poorly fitted or top-dose-only effect, or another doubt; inactive = no such curve, though single readings can be large; an effect the other way counts as inactive or inconclusive. Potency is the fitted concentration of half-maximal effect.

SMILES | NPC1 promoter act | KinaseGlo FLuc | Rab9 promoter act | ELG1 genotox | SMN2 splice enh | FLuc counter
CCn1c(/C=C/c2ccccc2)nc2ccccc2c1=O | -1% | 2% | 0% | -7% | · | -17%
O=C(Nc1ccccc1N1CCCCC1)c1ccc(-c2cccc(Cl)c2)o1 | 3% | -3% | -2% | 4% | -40% | -11%
CSCC[C@H](NC(=O)[C@@H]1Cc2ccccc2CN1)C(=O)Nc1ccc2c(c1)OCCO2 | ? | · | ? | ? | · | 15µM*
Cc1ccc(C(=O)Nc2cccc(C(=O)NCc3ccco3)c2)cc1 | ? | -2% | 28% | 12% | ? | 12µM*
CNC(=S)N1CCN(c2nc3ccccc3s2)CC1 | ? | -5% | ? | 17% | · | 17µM*
COc1cccc(N2CC(C(=O)Nc3nnc(SCC(=O)NC4CCCC4)s3)CC2=O)c1 (stereo not given) | -2% | · | 1% | 6% | · | 6%
O=C(NCC1CCCO1)c1ccc2c3n(nc2c1)-c1ccccc1CO3 (stereo not given) | 1µM* | · | 1.1µM* | ? | · | 4.8µM*
N#C/C(=C\c1ccc(F)c(Br)c1)C(=O)NC1CC1 | 3.2µM* | · | 4µM* | 10µM* | · | ?
N#CCSc1nc2ccccc2o1 | -2% | · | -4% | -2% | · | -1%
O=C(CSCc1c(F)cccc1Cl)NNC(=S)NC1CCCCC1 | 2% | · | 2% | 4% | · | 1%
O=C(O)CCc1c2ccc(=O)c(O)c-2oc2c(O)c(O)ccc12 | · | -3%[7.66 µM] | · | · | -5%[9.22 µM] | ·
COc1ccc(CCNc2nc(C)c(C(C)=O)s2)cc1OC | 2% | · | 0% | -17% | · | ?
COc1ccc(NC(=O)Cn2c(=O)n(Cc3ccc4c(c3)OCO4)c(=O)c3ccc(C(=O)NC4CCCCC4)cc32)cc1 | · | · | · | · | 10% | 1%
Cc1c(NS(C)(=O)=O)cccc1-c1nc2cccnc2s1 | ? | · | ? | -7% | · | 17µM*
COC(=O)[C@@]1(Cc2ccccc2)[C@H]2c3cc(C(=O)N4CCCC4)n(Cc4ccc(O)c(OC)c4)c3C[C@H]2CN1C(=O)c1ccccc1 | · | -3% | · | · | -27% | ·
O=C(NCCc1ccccc1)c1ccc(CSc2nc3cccnc3n2Cc2ccccc2F)cc1 | · | · | · | · | · | -12%
COC(=O)c1ccc(-c2cc(C(=O)O)c3cc4c(cc3n2)OCCO4)cc1 | 3% | -3% | -1% | ? | 7% | 4.8µM*
CCOc1ccc(Br)cc1C(=O)N/N=C/c1cccc(C)n1 | 1% | · | -2% | 1% | · | 2%
COc1ccccc1NC(=O)C(=O)c1cn(CC(=O)N2CCOCC2)c2ccccc12 | ? | · | ? | ? | · | 4.8µM*
CCOC(=O)c1cnn(-c2cc(C)nc3c(-c4ccccc4)c(C)nn23)c1N | 1% | 4% | 3% | -3% | 12% | -3%
COc1ccc(-c2cc(C(=O)O)nc3ccc4ccccc4c23)cc1OC | 10% | 9% | 3% | 5% | 15% | 4.3µM*
CNc1nc(-c2ccc3c(c2)CCN3C(=O)c2ccccc2F)cs1 | 1.6µM* | -15% | 0.56µM* | ? | 13µM* | 1.5µM*
Cc1cc(C)n(-c2ccc(C(=O)Nc3ccc4c(c3)OCO4)cc2)n1 | ? | -12% | ? | ? | ? | 13µM*
Cc1nn(-c2ccccc2Cl)c(Cl)c1/C=N/Nc1cccc(C(=O)O)c1 | ? | 1% | 0.035µM* | ? | 0.071µM* | 0.12µM*
COC(=O)c1cc(-c2ccc(OC)cc2)on1 | -1% | -6% | -7% | 1% | · | 8.5µM*
SMILES | NPC1 promoter act | KinaseGlo FLuc | Rab9 promoter act | ELG1 genotox | SMN2 splice enh | FLuc counter
CCCOc1ccc(C(=O)Nc2cccc(NC(=O)c3cccc(Cl)c3)c2)cc1 | · | · | · | · | 29% | 12µM*
CC1=C(C(=O)Nc2cccc(C(=O)NCc3ccc(F)cc3)c2)SCCO1 | -4% | · | -10% | -3% | · | -18%
Cc1cc(-c2n[nH]c(=S)n2/N=C/C(Cl)=C/c2ccccc2)n[nH]1 | 26% | 2% | ? | ? | ? | -1%
Cc1csc(=O)n1CC(=O)OCc1nnc(-c2ccccc2)o1 | -1% | · | -3% | 3% | · | -11%
COc1ccc2c(c1)C(c1ccc(C)cc1)CC(=O)O2 (stereo not given) | · | -2%[39.9 µM] | · | · | · | ·
CCCCc1nnc(NC(=O)CN2C(=O)NC3(CCCCC3)C2=O)s1 | -5% | · | 6% | 0% | · | 1%
Cn1cc(C(=O)C(=O)N2CCc3ccccc32)c2ccccc21 | 3.2µM* | · | 2.8µM* | ? | · | 1%
COc1ccc(Nc2nc3ccccc3n2C)cc1 | 2.5µM* | · | 3.2µM* | 25% | · | 15µM*
COc1ccc(-c2csc(NCc3ccco3)n2)cc1 | 0.89µM* | -5% | 0.56µM* | ? | 13µM* | 1.1µM*
COC(=O)Cn1c(C)nc2c(sc3nc(C)cc(C)c32)c1=O | ? | 0% | ? | 16µM* | 11µM* | 12µM*
COCCNC(=O)c1cnc2sc(N3CCCCC3)nn2c1=O | · | · | · | · | · | -1%
O=C(NC(=S)Nc1ccc(N2CCOCC2)cc1)c1ccco1 | 2.8µM* | -11% | ? | ? | 16µM* | ?
CC(=O)Nc1ccc(S(=O)(=O)N2CCC(NC(=O)C(Cc3ccccc3F)NC(C)=O)CC2)cc1 (stereo not given) | 1% | · | 7% | 2% | · | 2%
Cc1ccc(Nc2nc3ccccc3c(=O)[nH]2)cc1C | 29% | -1% | ? | 8% | ? | -15%
COC(=O)c1ccc(COc2ccccc2/C=N/Nc2cccc(C(=O)O)c2)cc1 | ? | -2% | ? | ? | · | ?
CC(=O)c1ccc(S(=O)(=O)Nc2ccc(-c3ccc(N4CCCCCC4)nn3)cc2)cc1 | · | · | · | · | · | 11µM*
O=C(NCc1ccco1)c1ccc2ccccc2c1 | ? | -4% | ? | 11% | 17% | 13µM*
Cc1ccc(NC(=O)c2ccc3nc[nH]c3c2)nc1 | 3% | · | 1% | 10% | · | 2%
O=C(NCc1ccc(Cl)cc1)c1csc(-c2cccnc2)n1 | 5% | · | -6% | -8% | · | 0%
CCC(NC(=O)c1cc(COc2c(F)cccc2F)on1)c1ccncc1 (stereo not given) | 9% | · | -1% | -3% | · | -3%
COc1ccc(/C=N/NC(N)=S)cc1 | 1% | · | 1% | 5% | · | ?
Cc1ccc(NC(=O)c2ccc(Cl)c(N3C(=O)C=CC3=O)c2)cc1 | -12% | -1% | -6% | 7% | -5% | 9.5µM*
O=C(COc1ccccc1F)OCC(=O)N1CCc2ccccc21 | 2% | · | ? | -1% | · | ?
Cc1cc(C)c2c(N)c(C(=O)c3ccccc3)oc2n1 | · | -2% | · | · | -7% | 24µM*

Assay outcomes as filed in PubChem.
